A short description of assay [1]: NCI Yeast Anticancer Drug Screen. Data for the rad50 strain (AID 155).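 Further: 0% = growth of vehicle-only cultures of the same strain.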 To be noted: S. cerevisiae rad50 strain growth inhibition, stronger effect = higher value. A digest of the protocol: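 A DNA repair-deficient yeast mutant serves as the test organism; compound-induced growth inhibition is calculated against vehicle-treated cells.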
Assay [2] can be described thus: NCI Yeast Anticancer Drug Screen. Data for the mec2-1 strain (AID 157). To be noted: S. cerevisiae mec2-1 strain, stronger effect = higher value. An outline of the steps: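 Yeast mec2-1 mutant treated with compound. Readout: growth inhibition vs vehicle controls.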
A short description of assay [3]: NCI Yeast Anticancer Drug Screen. Data for the sgs1 mgt1 strain (AID 161).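 Further: 0% = growth of cultures given vehicle only.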 To be noted: S. cerevisiae sgs1 mgt1 strain, stronger effect = higher value. A digest of the protocol:
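Mutant yeast exposed to compound; growth scored against vehicle-only wells.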

Assay [4] can be described thus: NCI Yeast Anticancer Drug Screen. Data for the cln2 rad14 strain (AID 165).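 Further: 0% = growth equal to vehicle treated cultures.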 To be noted: S. cerevisiae cln2 rad14 strain, stronger effect = higher value. A digest of the protocol:
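cln2 rad14 yeast strain; compound exposure; growth inhibition read vs vehicle controls.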

The nature of assay [5]: NCI Yeast Anticancer Drug Screen. Data for the bub3 strain (AID 167). The conditions noted are these: S. cerevisiae bub3 mutant strain, stronger effect = higher value. A digest of the protocol:
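Inhibition values come from growth of compound-treated mutant yeast normalised to vehicle-treated controls.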

Assay [6] in a line: NCI Yeast Anticancer Drug Screen. Data for the mlh1 rad18 strain (AID 175). The conditions noted are these: S. cerevisiae mlh1 rad18 strain growth inhibition, stronger effect = higher value. An outline of the steps:
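Yeast w/ defined DNA-repair lesions; compound exposure; growth vs vehicle controls → % inhibition.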

Where [7] appears, read: at 5.0 µM (retest, dose inferred, filed as 0.5).
Setting [8] is: at 50.0 µM (retest, dose inferred, filed as 5.0).

The structures appear in SMILES notation. The panel holds about 79,000 compounds, 15% with a hit somewhere; the sample as a whole holds those more often. Unmarked numbers belong to inactive results. Activity calls are given as the source filed them. No stated cut-off is given here; in the data, active means growth inhibition above about 70%; inactive means the rest.

Take `CC(=O)Nc1ccc(C(=O)n2[nH]c(C)c(/C=C3\C(=O)C=Cc4ccccc43)c2=O)cc1`: the growth inhibition in assay [1] (setting [7]) is 27%; in assay [1] (setting [8]) it was 100% (active); in assay [1] (at 50.0 µM) it was 99.2% (active); in assay [2] (setting [7]), 19%; in assay [2] (setting [8]), 100% (active); in assay [2] (at 50.0 µM), 99.5% (active). In addition, the growth inhibition was 15% in assay [3] (setting [7]); 99% (active) in assay [3] (setting [8]); 99.4% (active) in assay [3] (at 50.0 µM); -10% in assay [4] (setting [7]); 99% (active) in assay [4] (setting [8]); 98.7% (active) in assay [4] (at 50.0 µM). In addition, the growth inhibition in assay [5] (setting [7]) was 24%; in assay [5] (setting [8]), 100% (active); in assay [5] (at 50.0 µM) it was 99.2% (active); in assay [6] (setting [7]), 42%; in assay [6] (setting [8]), 99% (active); in assay [6] (at 50.0 µM) it was 99% (active).
For the compound `O=[N+]([O-])c1cccc(S(=O)(=O)N/N=C/c2cc(I)cc([N+](=O)[O-])c2O)c1`, the growth inhibition is 5% in assay [1] (setting [7]); 6% in assay [1] (setting [8]); 25.1% in assay [1] (at 50.0 µM); 5% in assay [2] (setting [7]); 2% in assay [2] (setting [8]); 13.1% in assay [2] (at 50.0 µM). For the same compound, the growth inhibition in assay [3] (setting [7]) was 10%; in assay [3] (setting [8]), 11%; in assay [3] (at 50.0 µM), 34.5%; in assay [4] (setting [7]), -1%; in assay [4] (setting [8]), 2%; in assay [4] (at 50.0 µM), 7.85%. For the same compound, the growth inhibition is 2% in assay [5] (setting [7]); -1% in assay [5] (setting [8]); 4.7% in assay [5] (at 50.0 µM); 6% in assay [6] (setting [7]); 8% in assay [6] (setting [8]); 45.9% in assay [6] (at 50.0 µM).
For the compound `CC1CC(C)C(C)C(CO)C1` (configuration not stated), the growth inhibition in assay [1] (setting [7]) was 8%; in assay [1] (setting [8]), -3%; in assay [1] (at 50.0 µM), -22.4%; in assay [2] (setting [7]), 4%; in assay [2] (setting [8]), -3%; in assay [2] (at 50.0 µM), -3.2%. The growth inhibition in assay [3] (setting [7]) was -8%; in assay [3] (setting [8]), -1%; in assay [3] (at 50.0 µM), -22.6%; in assay [4] (setting [7]), -1%; in assay [4] (setting [8]) it was -3%; in assay [4] (at 50.0 µM) it was 40%. Besides, the growth inhibition in assay [5] (setting [7]) is 0%; in assay [5] (setting [8]), 4%; in assay [5] (at 50.0 µM), -0.05%; in assay [6] (setting [7]), 6%; in assay [6] (setting [8]), -5%; in assay [6] (at 50.0 µM), -12.2%.
Regarding `NNc1c(Cl)c(F)c(Cl)c(F)c1Cl`, the growth inhibition in assay [1] (setting [7]) is 13%; in assay [1] (setting [8]) it was 17%; in assay [1] (at 50.0 µM), 21.6%; in assay [2] (setting [7]), 5%; in assay [2] (setting [8]), 17%; in assay [2] (at 50.0 µM), 36.5%. The growth inhibition in assay [3] (setting [7]) is 4%; in assay [3] (setting [8]) it was 26%; in assay [3] (at 50.0 µM), 47.5%; in assay [4] (setting [7]) it was 13%; in assay [4] (setting [8]) it was 24%; in assay [4] (at 50.0 µM), 34.2%. Also, the growth inhibition is 3% in assay [5] (setting [7]); 24% in assay [5] (setting [8]); 54.7% in assay [5] (at 50.0 µM); 17% in assay [6] (setting [7]); 24% in assay [6] (setting [8]); 66.7% in assay [6] (at 50.0 µM).
Consider `CCS(=O)(=O)/C=C(\C#Cc1ccccc1)c1ccccc1`, for which the growth inhibition in assay [1] (setting [7]) was 9%; in assay [1] (setting [8]) it was 84% (active); in assay [1] (at 50.0 µM), 79.2% (active); in assay [2] (setting [7]), -1%; in assay [2] (setting [8]) it was 95% (active); in assay [2] (at 50.0 µM), 82.4% (active). For the same compound, the growth inhibition in assay [3] (setting [7]) was 5%; in assay [3] (setting [8]) it was 90% (active); in assay [3] (at 50.0 µM) it was 83.7% (active); in assay [4] (setting [7]) it was 12%; in assay [4] (setting [8]), 81% (active); in assay [4] (at 50.0 µM), 80.3% (active). The growth inhibition in assay [5] (setting [7]) was 11%; in assay [5] (setting [8]), 99% (active); in assay [5] (at 50.0 µM) it was 87.5% (active); in assay [6] (setting [7]), 6%; in assay [6] (setting [8]) it was 94% (active); in assay [6] (at 50.0 µM) it was 92.2% (active).
For the compound `N/N=C(\N)c1ccc2ccc3cccnc3c2n1`, the growth inhibition is 1% in assay [1] (setting [7]); 73% (active) in assay [1] (setting [8]); 74% (active) in assay [1] (at 50.0 µM); 2% in assay [2] (setting [7]); 73% (active) in assay [2] (setting [8]); 42.3% in assay [2] (at 50.0 µM). The growth inhibition in assay [3] (setting [7]) was -2%; in assay [3] (setting [8]), 77% (active); in assay [3] (at 50.0 µM), 56.8%; in assay [4] (setting [7]), -7%; in assay [4] (setting [8]) it was 62%; in assay [4] (at 50.0 µM) it was 45.9%. In addition, the growth inhibition was -3% in assay [5] (setting [7]); 59% in assay [5] (setting [8]); 41.5% in assay [5] (at 50.0 µM); 13% in assay [6] (setting [7]); 79% (active) in assay [6] (setting [8]); 52.8% in assay [6] (at 50.0 µM).
With `Oc1c(Cl)c2ccccc2c2ccccc12`, the growth inhibition is -2% in assay [1] (setting [7]); 59% in assay [1] (setting [8]); 98.6% (active) in assay [1] (at 50.0 µM); 56% in assay [2] (setting [7]); 48% in assay [2] (setting [8]); 99.2% (active) in assay [2] (at 50.0 µM). The growth inhibition is 1% in assay [3] (setting [7]); 23% in assay [3] (setting [8]); 99% (active) in assay [3] (at 50.0 µM); -1% in assay [4] (setting [7]); 24% in assay [4] (setting [8]); 98.5% (active) in assay [4] (at 50.0 µM). For the same compound, the growth inhibition is 37% in assay [5] (setting [7]); 76% (active) in assay [5] (setting [8]); 93.5% (active) in assay [5] (at 50.0 µM); 8% in assay [6] (setting [7]); 44% in assay [6] (setting [8]); 98.7% (active) in assay [6] (at 50.0 µM).
As to `CCC(C(=O)C(C)C(O)C(C)CCc1ccc(C)c(O)c1C(=O)O)C1OC(CC)(C2CCC(O)(CC)C(C)O2)CC1C` (configuration not stated), the growth inhibition in assay [1] (setting [7]) was 28%; in assay [1] (setting [8]) it was 96% (active); in assay [1] (at 50.0 µM), 88.2% (active); in assay [2] (setting [7]), 56%; in assay [2] (setting [8]) it was 98% (active); in assay [2] (at 50.0 µM), 90.7% (active). Moreover, the growth inhibition is 40% in assay [3] (setting [7]); 97% (active) in assay [3] (setting [8]); 90% (active) in assay [3] (at 50.0 µM); 73% (active) in assay [4] (setting [7]); 98% (active) in assay [4] (setting [8]); 89.2% (active) in assay [4] (at 50.0 µM). Moreover, the growth inhibition in assay [5] (setting [7]) was 64%; in assay [5] (setting [8]) it was 98% (active); in assay [5] (at 50.0 µM) it was 88.7% (active); in assay [6] (setting [7]) it was 28%; in assay [6] (setting [8]), 97% (active); in assay [6] (at 50.0 µM), 88.2% (active).
Take `CSc1nc(SC)c2cnn(Cc3ccccc3)c2n1`: the growth inhibition in assay [1] (setting [7]) was -16%; in assay [1] (setting [8]), 21%; in assay [1] (at 50.0 µM), -7.1%; in assay [2] (setting [7]) it was -1%; in assay [2] (setting [8]) it was -15%; in assay [2] (at 50.0 µM), 4.9%. In addition, the growth inhibition is -15% in assay [3] (setting [7]); 25% in assay [3] (setting [8]); 9.7% in assay [3] (at 50.0 µM); -11% in assay [4] (setting [7]); -4% in assay [4] (setting [8]); 2.35% in assay [4] (at 50.0 µM). The growth inhibition was -8% in assay [5] (setting [7]); 18% in assay [5] (setting [8]); 1.3% in assay [5] (at 50.0 µM); 18% in assay [6] (setting [7]); 7% in assay [6] (setting [8]); 16.9% in assay [6] (at 50.0 µM).
